# Results taken from PubChem BioAssay (NCATS).
# Records with an inconclusive call do not appear. Entries that show only a call come without a potency. Activity calls are given as the source filed them. Calls come from the whole dose curve; as a rule, active = well fitted cell-killing curve with a large enough effect; inconclusive = small, poorly fitted or top-dose-only effect, or effect the other way; inactive = flat fitted curve, though single readings scatter.
# Test: MultiTox-Fluor Cytotoxicity Assay - LYMP1-001 - Dead Cells (AID 946)
# Settings: LYMP1-001 lymphoblastoid cells, dead-cell protease fluorescence; series mostly up to 92.2 µM
# Source text: NIH Chemical Genomics Center [NCGC]
# NIH Molecular Libraries Screening Centers Network [MLSCN]
# National Institutes of Environmental Health Sciences [NIEHS]
# National Toxicology Program [NTP]
# We have developed a 1536-well cell-based assay for quantitative high throughput screening (qHTS) against a number of cell lines to determine in vitro cytotoxicity of small molecules. This particular assay uses a human lymphoblastoid cell line (LYMP1-001) purchased from Coriell Institute for Medical Research.
# NCGC Assay Protocol Summary:
# The MultiTox-Fluor Cytotoxicity Assay (Promega) is a homogeneous method to simultaneously measure the relative number of live and dead cells in culture by detecting changes in cell membrane integrity. There are two fluorogenic peptide substrates in the assay reagent. Viable cells are determined when the cell-permeant substrate (GF-AFC) enters the cell and is cleaved by protease from live cells resulting in liberated fluorophore. This live-cell protease activity restricted to viable cells is proportional to cell number. The dead cells are determined by using fluorogenic cell-impermeant peptide substrate (bis-AAF-R110) which cleaved by dead cell proteases leaking from damaged cell membrane.
# Using the MultiTox-Fluor Cytotoxicity Assay, the relative number of dead cells was measured in the lymphoblastoid cell line with complete culture medium following compound treatment for 16 hours. The assay was performed in opaque black Kalypsys 1536-well plates. In the screen, tetraoctylammonium bromide was used as positive control. Library compounds were measured for their ability to cause acute toxicity in the cell line, as reflected by an increase in dead cell protease activity, in a concentration-dependent manner. Data were normalized to the controls for basal activity (DMSO only) and 100% stimulation (15 uM tetraoctylammonium bromide). AC50 values were determined from concentration-response data modeled with the standard Hill equation.
# qHTS protocol for MultiTox-Fluor Cytotoxicity assay
# [Step] [Parameter] [Value] [Description]
# 1. Reagent; 5 uL; 2500 lymphoblastoid cells/well
# 2. Time; 5 hr; 37 C incubation
# 4. Controls; 23 nL; Tetraoctylammonium bromide 6.4pM to 92 uM
# 5. Time; 16 hr; 37 C incubation
# 6. Reagent; 5 uL; MuliTox-Fluor Assay reagent
# 7. Time; 60 min; Room Temperature
# 8. Detection; dead-cell fluorescence (Ex/Em=485/520); EnVision plate reader
# Keywords: cytotoxicity, lymphoblastoid cell line, fluorescence, NTPHTS, NTPHTS_NCGC, NIEHS, EPA, DSSTox, MLSMR, MLSCN, NIH Roadmap, qHTS, NCGC
# Potency is the fitted concentration of half-maximal effect.
row,Compound,Potency
1,C1CCC2CCCCC2C1 (stereo not given),inactive
2,COC1=CC(=O)O[C@@H](/C=C/c2ccc3c(c2)OCO3)C1,inactive
3,CCSC(=O)Cl,inactive
4,ClC1=C(Cl)C2(Cl)C3C4CC(C5OC45)C3C1(Cl)C2(Cl)Cl (stereo not given),31.6 µM (active)
5,NC(=S)Nc1ccccc1,inactive
6,[O-][Br+2]([O-])O,inactive
7,CN=C=S,inactive
8,ClC(Cl)=C(Cl)Cl,inactive
9,CC(=O)[O-].CC(=O)[O-].O.O.O.[Pb+2],inactive
10,C=CCOC(C)=O,inactive
11,O=[N+]([O-])c1ccc(Cl)c(Cl)c1,inactive
12,CC(Cl)Cl,inactive
13,C=CC(=O)OCC,inactive
14,C=CCc1ccc(OC)cc1,inactive
15,Cc1cccc([N+](=O)[O-])c1,inactive
16,O=NN(CCO)CCO,inactive
17,c1ccc(-c2ccccc2)cc1,inactive
18,Clc1nc(Cl)nc(Nc2ccccc2Cl)n1,inactive
19,CC(C)(OO)c1ccccc1,inactive
20,COc1ccc(N)cc1,inactive

row,Compound,Potency
1,O=C=NC1CCCCC1,inactive
2,CC(O)CCl (stereo not given),inactive
3,CCCCCCCC(=O)Cl,inactive
4,c1ccc(OP(Oc2ccccc2)Oc2ccccc2)cc1,inactive
5,CNC(=O)O/N=C/C(C)(C)SC,inactive
6,ClC(Cl)=C(c1ccc(Cl)cc1)c1ccc(Cl)cc1,inactive
7,C/C=C/c1ccc2c(c1)OCO2,inactive
8,BrCCBr,inactive
9,Cc1cccc(C#N)c1,inactive
10,Brc1ccccc1,inactive
11,CCCSC(=O)Cl,inactive
12,N#CCCCl,inactive
13,ClC(Cl)(Cl)c1ccccc1,inactive
14,O=C(O)COc1ccc(Cl)cc1Cl,inactive
15,COC1=CC(=O)OC(CCc2ccccc2)C1 (stereo not given),inactive
16,Cc1ccccc1N,inactive
17,O=NN(c1ccccc1)c1ccccc1,inactive
18,ClCBr,inactive
19,OCC1CO1 (stereo not given),inactive
20,C[C@]12CC[C@H]3[C@@H](CCC4=CC(=O)CC[C@@]43C)[C@@H]1CC[C@@H]2O,inactive
